15-hLO inh: 15-hLO (ALOX15) enzyme inhibition; purified 15hLO-1, xylenol orange hydroperoxide absorbance; Potency, µM (series often up to 57.1 µM), hits mostly inhibitors; actives 1.4% (n = 74,000); also: nearly all actives have a fitted effect of over 55% in size
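Purified human 15hLO-1 (40 nM final) in 25 mM Hepes pH 7.5, 0.01% Triton X-100 was preincubated with compound 15 min at room temperature, then reacted 6 min with 50 uM arachidonic acid; hydroperoxide detected by Fe-XO, 573/405 nm absorbance ratio.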
ALOX15B inhib: 15-hLO-2 (ALOX15B) enzyme inhibition; O15296; purified 15hLO-2, xylenol orange hydroperoxide absorbance; Potency, µM (titrated, usually from 57.1 µM), most hits filed as inhibitors; actives 0.56% (n = 110,000); also: nearly all actives have a fitted effect of over 60% in size
Target sequence (O15296 whole entry, looked up): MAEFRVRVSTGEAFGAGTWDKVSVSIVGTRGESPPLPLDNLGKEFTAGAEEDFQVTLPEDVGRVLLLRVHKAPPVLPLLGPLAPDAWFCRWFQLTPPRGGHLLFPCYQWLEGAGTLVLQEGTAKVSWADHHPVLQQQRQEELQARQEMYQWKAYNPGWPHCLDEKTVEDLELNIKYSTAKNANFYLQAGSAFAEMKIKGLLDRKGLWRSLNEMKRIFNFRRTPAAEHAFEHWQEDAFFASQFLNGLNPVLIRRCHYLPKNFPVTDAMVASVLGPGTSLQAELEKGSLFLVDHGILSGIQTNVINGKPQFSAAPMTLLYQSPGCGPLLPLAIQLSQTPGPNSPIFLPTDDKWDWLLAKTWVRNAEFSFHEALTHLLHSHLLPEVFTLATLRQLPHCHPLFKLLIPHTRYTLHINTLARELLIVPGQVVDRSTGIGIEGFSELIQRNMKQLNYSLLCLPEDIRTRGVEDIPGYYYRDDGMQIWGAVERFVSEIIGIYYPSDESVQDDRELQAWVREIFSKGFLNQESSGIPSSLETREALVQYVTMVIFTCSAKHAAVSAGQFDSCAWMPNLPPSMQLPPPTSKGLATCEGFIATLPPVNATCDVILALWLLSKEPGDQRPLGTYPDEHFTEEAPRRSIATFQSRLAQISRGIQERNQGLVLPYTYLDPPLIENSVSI
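Purified human 15hLO-2 (50 nM final) preincubated with compounds 15 min at room temperature in 25 mM Hepes pH 7.5, 0.01% Triton X-100, then 45 uM arachidonic acid added for 90 min; hydroperoxide detected via ferrous/xylenol orange, 573/405 nm absorbance ratio.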
A number is an active result; [ ] = remark or other dose. The sample as a whole holds a higher share of hits than the screen did. Calls follow the shape of the dose curve; as a rule, active = well fitted inhibition curve with a large enough effect; inconclusive = small, poorly fitted or top-dose-only effect; inactive = no such curve, though single readings can be large or run the other way.

How did CC(C)COc1ccc(CSCCNC(=S)Nc2ccccc2)cc1 do in these assays?
ALOX15B inhib: 25.1µM

What do the screens show for `Brc1ccc(C2=N[C@@H](Cc3ccccc3)CO2)cc1`?
ALOX15B inhib: inactive[0.0915 µM]

How did Cc1cc(=O)c2c(O)c(O)ccc2o1 do in these assays?
15-hLO inh: inconclusive; ALOX15B inhib: inactive

How did CN1CCN(c2ncncc2-c2ccoc2)CC1 do in these assays?
15-hLO inh: 31.6µM; ALOX15B inhib: inactive

Results for CC1(C)CC(=O)C2=C(C1)OC(N)=C(C#N)C21CCN(C(=O)OCc2ccccc2)CC1 ?
15-hLO inh: inactive; ALOX15B inhib: inactive

How did CC1=CC(C)(C)N2C(=O)C3(SCC(=O)N3c3ccc(O)cc3)c3cc(C)cc1c32 (configuration not stated) do in these assays?
15-hLO inh: inactive; ALOX15B inhib: inconclusive

How did Oc1ccc(N2CCN(C(c3cccnc3)c3nnnn3Cc3ccccc3)CC2)cc1 (configuration not stated) do in these assays?
15-hLO inh: 13µM; ALOX15B inhib: inactive[2.29 µM]

Results for Cn1c(NCc2cccc(Br)c2)nc2ccccc21 ?
15-hLO inh: 10µM; ALOX15B inhib: inactive

Results for C=CC[C@@H]1C=C[C@H](ON=C(C)C)[C@H](CO)O1 ?
15-hLO inh: inactive[11.4 µM]

What do the screens show for `COc1cccc(C(=O)N2CCN(C(=O)c3cccc(F)c3)CC2)c1`?
15-hLO inh: inactive

Results for CC1=CCc2c(cc3oc(C)cc(=O)c3c2O)OC1 ?
15-hLO inh: 20µM; ALOX15B inhib: inactive

How did COc1ccc(C2=Nc3cccc4cccc(c34)N2)cc1 do in these assays?
ALOX15B inhib: inactive

How did CC1C(NC(=O)/C(=N/OC(C)(C)C(=O)O)c2csc(N)n2)C(=O)N1S(=O)(=O)O (configuration not stated) do in these assays?
15-hLO inh: inactive; ALOX15B inhib: inactive

What do the screens show for `COC(=O)c1[nH]c2ccc(C)cc2c1NC(=O)CN1CCc2cc(OC)c(OC)cc2C1`?
15-hLO inh: inactive; ALOX15B inhib: inactive

Results for Cc1nn(-c2ccccc2)c2nc(-c3ccncc3)cc(C(=O)NCc3ccco3)c12 ?
15-hLO inh: 25.1µM; ALOX15B inhib: inactive

What do the screens show for `N#Cc1c(NCCCO)nc(NCc2ccccc2)c2c1CCN(Cc1ccccc1)C2`?
15-hLO inh: 5.01µM; ALOX15B inhib: inactive

Results for CN(Cc1ccco1)c1ncncc1-c1ccccc1Cl ?
15-hLO inh: inactive; ALOX15B inhib: inactive

What do the screens show for `Cc1ccc(-c2nc3cnccn3c2Nc2ccc3c(c2)OCO3)cc1`?
ALOX15B inhib: inactive

Results for CNC(=O)c1ccccc1 ?
15-hLO inh: inactive; ALOX15B inhib: inactive

What do the screens show for `Cc1ccc(NC(=O)Nc2cccs2)cc1`?
15-hLO inh: 25.1µM; ALOX15B inhib: inactive

How did COc1ccc(OC)c(/C=N/N(C)c2ccccc2)c1 do in these assays?
ALOX15B inhib: inactive

What do the screens show for `O=C(Nc1cccs1)Nc1ccccc1Cl`?
15-hLO inh: 12.6µM; ALOX15B inhib: inconclusive

Results for Cn1c(=O)c(CCc2ccccc2)nc2cnc(N3CCNCC3)nc21 ?
15-hLO inh: inactive; ALOX15B inhib: inactive

What do the screens show for `CN1CCN(c2ncncc2-c2ccc(N(C)C)cc2)CC1`?
15-hLO inh: inactive; ALOX15B inhib: inactive

Results for c1ccc(CCn2nnnc2C(c2cccnc2)N2CCN(c3ccccc3)CC2)cc1 (configuration not stated) ?
15-hLO inh: inactive; ALOX15B inhib: inactive

How did COCCNc1ncnc2ccc(-c3ccccc3C(F)(F)F)cc12 do in these assays?
15-hLO inh: 25µM; ALOX15B inhib: inconclusive

Results for Cc1ccc(NC(=O)Nc2cccs2)nc1 ?
ALOX15B inhib: inactive

Results for CCOc1ccc(NC(=O)Nc2cccs2)cc1 ?
ALOX15B inhib: inactive

How did C[C@](N)(COP(=O)(O)O)C(=O)O do in these assays?
15-hLO inh: inactive; ALOX15B inhib: inactive

What do the screens show for `Cc1ccc(NC(=O)Cn2cccc2)cc1C`?
15-hLO inh: inactive; ALOX15B inhib: inactive

Results for COc1ccc(C(=O)N2CCC3(CCCN(C(=O)Nc4cccc(C#N)c4)C3)CC2)cc1 ?
15-hLO inh: inactive; ALOX15B inhib: inactive

Results for CC1CN(Cc2nc3c(c(=O)n(C)c(=O)n3C)n2CC(=O)c2ccccc2)CC(C)O1 (configuration not stated) ?
15-hLO inh: inactive

What do the screens show for `CCCCOC(=O)NS(=O)(=O)c1sc(CC(C)C)cc1-c1ccc(Cn2c(CC)nc3c(C)cc(C)nc32)cc1`?
15-hLO inh: inactive; ALOX15B inhib: inactive

What do the screens show for `CC(C)C1=Nc2cccc3cccc(c23)N1`?
ALOX15B inhib: 10µM

Screening data (PubChem BioAssay)
